Among all 5,500 compounds or so, about 2,000 (36%) were called active. Inconclusive results (about 18%) are left out. Rule as the data show it: active = normalized growth mostly below about 0.91 (no sharp cut-off); inconclusive = no clear call, values can overlap the other calls; inactive = mostly above about 0.92. Some of the results follow.
Assay: chemical genetic growth profiling, strain panel (AID 1159580);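 also: tested at 20 µM; growth read once vehicle control cultures reached saturation at 30 °C; 1 = growth at the plate median or of vehicle wells; lower values mean less growth of the strain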
Settings: growth OD
[1] = S. cerevisiae deletion strains, locus YAL013W, strain DEP1, active compounds read low
[2] = S. cerevisiae deletion strains, locus YBR229C, strain ROT2, active compounds read low
[3] = S. cerevisiae deletion strains, locus YDL101C, strain DUN1, active compounds read low
[4] = S. cerevisiae deletion strains, locus YDR150W, strain NUM1, active compounds read low
[5] = S. cerevisiae deletion strains, locus YEL061C, strain CIN8, active compounds read low
[6] = S. cerevisiae deletion strains, locus YGR078C, strain PAC10, active compounds read low
[7] = S. cerevisiae deletion strains, locus YHR030C, strain SLT2, active compounds read low
[8] = S. cerevisiae deletion strains, locus YJR043C, strain POL32, active compounds read low
[9] = S. cerevisiae deletion strains, locus YJR075W, strain HOC1, active compounds read low
[10] = S. cerevisiae deletion strains, locus YLR039C, strain RIC1, active compounds read low
[11] = S. cerevisiae deletion strains, locus YLR262C, strain YPT6, active compounds read low
[12] = S. cerevisiae deletion strains, locus YMR263W, strain SAP30, active compounds read low
[13] = S. cerevisiae deletion strains, locus YMR307W, strain GAS1, active compounds read low
[14] = S. cerevisiae deletion strains, locus YNL128W, strain TEP1, active compounds read low
[15] = S. cerevisiae deletion strains, locus YNL153C, strain GIM3, active compounds read low
[16] = S. cerevisiae deletion strains, locus YNL322C, strain KRE1, active compounds read low
[17] = S. cerevisiae deletion strains, locus YOL006C, strain TOP1, active compounds read low
[18] = S. cerevisiae deletion strains, locus YPL055C, strain LGE1, active compounds read low
[19] = S. cerevisiae deletion strains, locus YPL241C, strain CIN2, active compounds read low
[20] = S. cerevisiae strains, strain wild type, active compounds read low
[21] = S. cerevisiae deletion strains, locus YAL040C, strain CLN3, active compounds read low
[22] = S. cerevisiae deletion strains, locus YCL061C, strain MRC1 (second series), active compounds read low
[23] = S. cerevisiae deletion strains, locus YDR363W, strain ESC2, active compounds read low
[24] = S. cerevisiae deletion strains, locus YER002W, strain NOP16, active compounds read low
[25] = S. cerevisiae deletion strains, locus YNL175C, strain NOP13, active compounds read low
[26] = S. cerevisiae deletion strains, locus YNL197C, strain WHI3, active compounds read low
[27] = S. cerevisiae deletion strains, locus YNL224C, strain SQS1, active compounds read low
[28] = S. cerevisiae deletion strains, locus YOR083W, strain WHI5 (second series), active compounds read low

Measured: normalized growth

COC(=O)CCC(=O)O[C@H]1CCC2(C)C(CCC3C2C(=O)[C@@H](O)C2(C)C3CC3OC4(CCC(C)CO4)[C@@H](C)C32)C1 (stereo partly drawn)
inactive: [1] 0.991 | S. cerevisiae deletion strains, locus YBR021W, strain FUR4, active compounds read low 1.01 | [2] 1.01 | S. cerevisiae deletion strains, locus YCL029C, strain bik1, active compounds read low 0.997 | S. cerevisiae deletion strains, locus YDL035C, strain GPR1, active compounds read low 0.993 | S. cerevisiae deletion strains, locus YDL074C, strain BRE1, active compounds read low 0.997 | [3] 1.02 | S. cerevisiae deletion strains, locus YDL134C, strain PPH21, active compounds read low 1 | S. cerevisiae deletion strains, locus YDL185W, strain tfp1, active compounds read low 0.996 | S. cerevisiae deletion strains, locus YDL192W, strain arf1, active compounds read low 1 | S. cerevisiae deletion strains, locus YDR101C, strain arx1, active compounds read low 0.997 | [4] 1 | S. cerevisiae deletion strains, locus YDR162C, strain NBP2, active compounds read low 1 | S. cerevisiae deletion strains, locus YDR318W, strain mcm21, active compounds read low 0.996 | S. cerevisiae deletion strains, locus YDR388W, active compounds read low 0.994 | S. cerevisiae deletion strains, locus YDR502C, strain sam2, active compounds read low 1 | [5] 1.01 | S. cerevisiae deletion strains, locus YER110C, active compounds read low 0.996 | S. cerevisiae deletion strains, locus YER155C, strain BEM2, active compounds read low 1.01 | S. cerevisiae deletion strains, locus YER167W, strain BCK2, active compounds read low 1.02 | S. cerevisiae deletion strains, locus YGL078C, strain dbp3, active compounds read low 0.991 | S. cerevisiae deletion strains, locus YGL086W, strain mad1, active compounds read low 1 | S. cerevisiae deletion strains, locus YGL248W, strain PDE1, active compounds read low 1 | [6] 1.02 | S. cerevisiae deletion strains, locus YGR135W, strain pre9, active compounds read low 1 | S. cerevisiae deletion strains, locus YGR229C, strain SMI1, active compounds read low 1.01 | S. cerevisiae deletion strains, locus YGR252W, strain gcn5, active compounds read low 0.963 | [7] 1.01 | S. cerevisiae deletion strains, locus YHR079C, strain IRE1 (second series), active compounds read low 0.991 | S. cerevisiae deletion strains, locus YHR094C, strain hxt1, active compounds read low 0.998 | S. cerevisiae deletion strains, locus YHR129C, strain ARP1, active compounds read low 0.999 | S. cerevisiae deletion strains, locus YHR200W, strain rpn10, active compounds read low 1 | S. cerevisiae deletion strains, locus YIL066C, strain RNR3, active compounds read low 1.01 | S. cerevisiae deletion strains, locus YIL073C, strain SPO22, active compounds read low 1 | S. cerevisiae deletion strains, locus YIL125W, strain kgd1, active compounds read low 1.01 | S. cerevisiae deletion strains, locus YIR030C, strain dcg1, active compounds read low 0.998 | S. cerevisiae deletion strains, locus YJL095W, strain BCK1, active compounds read low 0.989 | S. cerevisiae deletion strains, locus YJL134W, strain LCB3, active compounds read low 1.01 | S. cerevisiae deletion strains, locus YJL168C, strain set2, active compounds read low 0.994 | S. cerevisiae deletion strains, locus YJL187C, strain SWE1 (second series), active compounds read low 1 | [8] 1 | [9] 1.02 | S. cerevisiae deletion strains, locus YKL009W, strain mrt4, active compounds read low 0.998 | S. cerevisiae deletion strains, locus YKL068W, active compounds read low 0.999 | S. cerevisiae deletion strains, locus YKL085W, strain MDH1 (second series), active compounds read low 0.996 | S. cerevisiae deletion strains, locus YKL085W, strain MDH1, active compounds read low 0.996 | S. cerevisiae deletion strains, locus YKL190W, strain CNB1, active compounds read low 1.01 | S. cerevisiae deletion strains, locus YKR001C, strain vps1, active compounds read low 0.993 | [10] 0.996 | S. cerevisiae deletion strains, locus YLR058C, strain SHM2, active compounds read low 1 | S. cerevisiae deletion strains, locus YLR102C, strain apc9, active compounds read low 0.996 | [11] 0.984 | S. cerevisiae deletion strains, locus YLR268W, strain sec22, active compounds read low 1 | S. cerevisiae deletion strains, locus YLR330W, strain CHS5, active compounds read low 1.01 | S. cerevisiae deletion strains, locus YLR342W, strain FKS1 (second series), active compounds read low 1.02 | S. cerevisiae deletion strains, locus YLR371W, strain rom2, active compounds read low 1 | S. cerevisiae deletion strains, locus YLR418C, strain cdc73, active compounds read low 0.982 | S. cerevisiae deletion strains, locus YML016C, strain PPZ1, active compounds read low 1.01 | S. cerevisiae deletion strains, locus YML032C, strain rad52, active compounds read low 1.01 | S. cerevisiae deletion strains, locus YML124C, strain tub3, active compounds read low 0.998 | S. cerevisiae deletion strains, locus YMR078C, strain ctf18, active compounds read low 0.994 | S. cerevisiae deletion strains, locus YMR223W, strain ubp8, active compounds read low 1 | [12] 1.03 | [13] 0.997 | S. cerevisiae deletion strains, locus YNL067W, strain RPL9B, active compounds read low 1.01 | [14] 1.01 | [15] 1.01 | S. cerevisiae deletion strains, locus YNL233W, strain BNI4, active compounds read low 1 | S. cerevisiae deletion strains, locus YNL250W, strain rad50, active compounds read low 0.999 | S. cerevisiae deletion strains, locus YNL271C, strain bni1, active compounds read low 0.995 | S. cerevisiae deletion strains, locus YNL298W, strain CLA4, active compounds read low 0.985 | S. cerevisiae deletion strains, locus YNL307C, strain MCK1, active compounds read low 0.997 | [16] 1.01 | S. cerevisiae deletion strains, locus YNR052C, strain pop2, active compounds read low 1 | [17] 0.943 | S. cerevisiae deletion strains, locus YOL012C, strain htz1 1.03 | S. cerevisiae deletion strains, locus YOL147C, strain pex11, active compounds read low 1 | S. cerevisiae deletion strains, locus YOR061W, strain CKA2, active compounds read low 1 | S. cerevisiae deletion strains, locus YOR069W, strain VPS5, active compounds read low 1.01 | S. cerevisiae deletion strains, locus YOR136W, strain idh2, active compounds read low 1 | S. cerevisiae deletion strains, locus YOR144C, strain elg1, active compounds read low 0.996 | S. cerevisiae deletion strains, locus YOR184W, strain ser1, active compounds read low 1.01 | S. cerevisiae deletion strains, locus YOR316C, strain cot1, active compounds read low 1 | [18] 1.03 | [19] 1 | S. cerevisiae deletion strains, locus YPR119W, strain clb2, active compounds read low 0.988 | S. cerevisiae deletion strains, locus YPR141C, strain kar3, active compounds read low 0.997 | S. cerevisiae deletion strains, locus YPR163C, strain tif3, active compounds read low 0.998 | S. cerevisiae deletion strains, locus YPR167C, strain met16, active compounds read low 1 | S. cerevisiae deletion strains, strain wtn01, active compounds read low 1 | [20] 1.04

O=C1Nc2ccc(I)cc2/C1=C/c1cc(Br)c(O)c(Br)c1
inactive: [21] 0.966 | [22] 0.995 | [4] 0.953 | [23] 0.942 | [24] 1.01 | [6] 0.919 | [9] 0.979 | [12] 0.991 | [25] 0.922 | [26] 0.97 | [27] 0.993
active: [15] 0.666 | [28] 0.665

COc1ccc(C=C2C(=O)NC(=S)NC2=O)cc1Br
inactive: [1] 1.02 | [2] 1.03 | [3] 1 | [4] 0.946 | [5] 0.992 | [6] 0.995 | [7] 1.01 | S. cerevisiae deletion strains, locus YHR087W, strain rtc3, active compounds read low 0.984 | [8] 0.998 | [9] 1 | [10] 1.07 | S. cerevisiae deletion strains, locus YLR058C, strain SHM2 (second series), active compounds read low 1 | S. cerevisiae deletion strains, locus YLR085C, strain ARP6, active compounds read low 1.01 | [11] 1.06 | S. cerevisiae deletion strains, locus YML094W, strain GIM5, active compounds read low 1 | S. cerevisiae deletion strains, locus YMR219W, strain ESC1, active compounds read low 1.01 | [12] 0.928 | [14] 1 | [15] 0.965 | S. cerevisiae deletion strains, locus YNL298W, strain CLA4 (second series), active compounds read low 1 | [16] 1.01 | S. cerevisiae deletion strains, locus YNR030W, strain Alg12, active compounds read low 0.997 | [17] 1.01 | [18] 0.884 | [19] 1.02 | S. cerevisiae deletion strains, locus YPR135W, strain CTF4, active compounds read low 0.968 | [20] 1.01

CCO/C([O-])=N/c1c[n+](N2CCOCC2)no1
inactive: [21] 0.99 | [22] 0.99 | [23] 1.02 | [24] 1 | [12] 0.98 | [13] 0.996 | [14] 1.01 | [25] 1 | [26] 0.984 | [27] 1.01 | [28] 0.995 | [19] 0.968

From PubChem BioAssay AID1159580 (chemical genetic matrix, 2015)
